Here are results for 22 molecules from the supplement of paper PMC4709259.

Structures can show the parent of a compound that is named as a salt. ± gives the standard deviation.

This assay deals with Jurkat. In words: cell count relative to DMSO control (fraction of control); higher = more cells (less growth inhibition). Conditions: 48 h.
As for `CN1CCN(C2=Nc3ccccc3Oc3ccc(Cl)cc32)CC1` [Loxapine Succinate] (concentration: 25 µM), the cell count is 1.16 ± 0.1.
The result for `CC(C(=O)O)c1cccc(C(=O)c2ccccc2)c1` (configuration not stated) [Ketoprofen] (concentration: 25 µM) reads 0.722 ± 0.029; that for `NCc1ccc(S(N)(=O)=O)cc1` [Mafenide·HCl] (concentration: 25 µM), 1.17 ± 0.04; that for `Clc1ccc(CCC(Cn2ccnc2)Sc2c(Cl)cccc2Cl)cc1` (configuration not stated) [Butoconazole Nitrate] (concentration: 25 µM), 0.953 ± 0.094.
In turn, `CNS(=O)(=O)CCc1ccc2[nH]cc(C3CCN(C)CC3)c2c1` [Naratriptan·HCl] (concentration: 25 µM) returned a cell count of 0.951 ± 0.065.
The result for `O=C(CCCN1CC=C(n2c(=O)[nH]c3ccccc32)CC1)c1ccc(F)cc1` [Droperidol] (concentration: 25 µM) reads 0.812 ± 0.095; that for `CC1(C)S[C@@H]2[C@H](NC(=O)[C@H](N)c3ccc(O)cc3)C(=O)N2[C@H]1C(=O)O` [Amoxicillin] (concentration: 25 µM), 0.866 ± 0.063.
Take `CC(C)(C#N)c1cc(Cn2cncn2)cc(C(C)(C)C#N)c1` [Anastrozole] (concentration: 25 µM): the cell count came out at 0.933 ± 0.054.
Take `CC(C)(C(=O)O)c1ccc(C(O)CCCN2CCC(C(O)(c3ccccc3)c3ccccc3)CC2)cc1` (configuration not stated) [Fexofenadine·HCl] (concentration: 25 µM): the cell count is 0.725 ± 0.024.
The result for `C[N+](C)(C)C[C@H](O)CC(=O)[O-]` [Levocarnitine] (concentration: 25 µM) reads 1.01 ± 0.099; that for `COc1cc(C(=O)NCc2ccc(OCCN(C)C)cc2)cc(OC)c1OC` [Trimethobenzamide·HCl] (concentration: 25 µM), 1.07 ± 0.057; that for `COc1ccc(CC(C)NCC(O)c2ccc(O)c(NC=O)c2)cc1` (configuration not stated) [Formoterol] (concentration: 25 µM), 0.808 ± 0.044.
`CCCc1nc(C(C)(C)O)c(C(=O)O)n1Cc1ccc(-c2ccccc2-c2nnn[nH]2)cc1` [Olmesartan] (concentration: 25 µM) had a cell count of 1.16 ± 0.1.
The result for `CC(=O)NC[C@H]1CN(c2ccc(N3CCOCC3)c(F)c2)C(=O)O1` [Linezolid] (concentration: 25 µM) reads 0.718 ± 0.084; that for `Clc1cccc(Cl)c1NC1=NCCN1` [Clonidine·HCl] (concentration: 25 µM), 0.224 ± 0.083.
The result for `CC1(C)S[C@@H]2[C@H](NC(=O)[C@H](N)c3ccccc3)C(=O)N2[C@H]1C(=O)O` [Ampicillin Trihydrate] (concentration: 25 µM) reads 1.17 ± 0.068; that for `OCCOCCN1CCN(C(c2ccccc2)c2ccc(Cl)cc2)CC1` (configuration not stated) [Hydroxyzine Dihydrochloride] (concentration: 25 µM), 0.968 ± 0.063; that for `C[C@H](CS)C(=O)N1CCC[C@H]1C(=O)O` [Captopril] (concentration: 25 µM), 1.01 ± 0.099.
The result for `CN(C)CCc1c[nH]c2ccc(C[C@H]3COC(=O)N3)cc12` [Zolmitriptan] (concentration: 25 µM) reads 0.419 ± 0.11.
For the molecule `COc1c2occc2cc2ccc(=O)oc12` [Methoxsalen (Xanthotoxin)] (concentration: 25 µM), the cell count came to 0.761 ± 0.14.
Turning to `COc1cc(C)c(/C=C/C(C)=C/C=C/C(C)=C/C(=O)O)c(C)c1C` [Acitretin] (concentration: 25 µM), the cell count worked out at 0.625 ± 0.11.
Consider `CCN(CC)C(=O)C1(c2ccccc2)CC1CN` (configuration not stated) [Milnacipran·HCl] (concentration: 25 µM), for which the cell count is 0.792 ± 0.1.
